697 NFkB inh – inhibitors of the PMA/ionomycin-induced NF-kB reporter in 697 B cells; 697 B-cell NF-kB luciferase reporter, 16 h; inhibition, % at 4 µM; 330,000 compounds, 0.33% hits; AID 435022; in the data active means inhibition above about 35%
Mdm2-MdmX inh – human Mdm2/MdmX binding inhibition | O15151+Q00987 | SaOS-2 split-luciferase Mdm2/MdmX complementation, luminescence | inhibition, % at 8 µM | 330,000 compounds, 3% hits | AID 485346;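 active means inhibition of at least 50% at 8 µM in the primary screen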
Beta apoptosis – blocks beta cell apoptosis | INS-1E cytokine-induced death, ATP luminescence, 48 h; percent of positive-control rescue, neutral wells zero | protection from apoptosis, % (test concentration not listed) | 300,000 compounds, 0.8% hits | AID 435005;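 active means Every replicate reaches about 75%, or at least half do and their mean reaches it too, limit read from the data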;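 further: higher means more ATP so stronger rescue from cytokine killing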
CSC inhib – blocks cancer stem cells | 300,000 compounds, 1.1% hits | inhibition, % at 7.5 µM | cancer stem cell-like cells viability, luminescence | AID 2717; in the data active means inhibition above about 75%; tested in HMLE shEcad cells
Jurkat NFkB inh – lowers PMA/ionomycin-induced NF-kB signal in Jurkat cells; PMA/ionomycin-induced NF-kB luciferase reporter, luminescence; inhibition, % at 4 µM; 330,000 compounds, 0.53% hits; in the data active means inhibition above about 50%
Gli-Sufu block – antagonists of Gli-Sufu signaling | Sufu-KO-LIGHT fibroblasts, Gli luciferase reporter luminescence | 340,000 compounds, 0.74% hits | inhibition, % at 5 µM;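 active means inhibition above about 55%, limit read from the data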
Mdm2 MdmX conf – confirmation of human Mdm2/MdmX interaction inhibitors | AID 489028 | Mdm2-MdmX binding, luminescent assay | shares compounds with Mdm2-MdmX inh | 10,000 compounds, 55% hits | inhibition, % at 8 µM; in the data active means inhibition above about 40%
Full FLuc ctr – full-length luciferase inhibition in Mdm2/MdmX counter-screen | SaOS-2 full-length luciferase counterscreen, luminescence | shares compounds with Mdm2-MdmX inh | 6,200 compounds, 77% hits | inhibition, % at 8 µM;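 active means mean inhibition at 8 µM reaching about 37%, which flags the compound as non-specific, limit read from the data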;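 further: p53-null SaOS-2 cells with luciferase driven by a doxycycline-inducible promoter; compound on cells about two nights before reading with doxycycline added after day one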
Hits are given with their value; 0 = inactive; ? = inconclusive; - = no result shown. A selection: hits, their analogues and other compounds. The true share with any hit is near 4.5%.

SMILES | 697 NFkB inh | Mdm2-MdmX inh | Beta apoptosis | CSC inhib | Jurkat NFkB inh | Gli-Sufu block | Mdm2 MdmX conf | Full FLuc ctr
Cc1cc(Cl)ccc1NC(=O)CCC(=O)N/N=C/c1cc([N+](=O)[O-])ccc1O | 0 | 62 | 0 | 0 | 0 | 0 | 0 | -
Cn1c(=O)c2c(nc(CN3CCC(C(N)=O)CC3)n2Cc2c(F)cccc2Cl)n(C)c1=O | 0 | 0 | 0 | 0 | 0 | 0 | - | -
Cc1cc2ccccn2c1C(=O)c1ccc([N+](=O)[O-])o1 | 0 | 64.2 | 0 | ? | 0 | 0 | 0 | -
O=C1/C(=C/c2ccc(F)cc2)SC(=S)N1CC(=O)N1CCCCC1c1cccnc1 (stereo not drawn) | 0 | 74 | 0 | 0 | 0 | 0 | 0 | -
Cc1nn(-c2ccccc2)c(C)c1-c1nnc(C(F)(F)F)o1 | 0 | 0 | - | - | 0 | 0 | - | -
Nc1c(-c2ccccc2)c(CSc2nc3ccccc3[nH]2)nn1-c1cccc(Cl)c1 | 0 | 61 | 0 | 0 | 0 | 0 | 0 | -
O=C(O)/C=C/c1cn(-c2ccccc2)nc1-c1ccccc1 | 0 | 0 | 0 | 0 | 0 | 0 | - | -
COc1ccc(-c2cc(C)no2)cc1S(=O)(=O)Nc1ccccc1 | 0 | 55.0 | 0 | 0 | 0 | 0 | 67.4 | 63.2
COc1ccc(CNCCC2(Cc3ccccc3)CC(C)N(C)CC2C)cc1OC (stereo not drawn) | 0 | 61 | 0 | 0 | 0 | 0 | 0 | -
C#CCOCCOCCOCCNc1nc(N2CCN(C(=O)CCCCCCCCCCNC(=O)[C@H](CCCCN)n3cc(CCO)nn3)CC2)nc(N2CCN(C(=O)CCCCCCCCCCNC(=O)[C@@H]([C@H](C)O)n3cc(C)nn3)CC2)n1 | 0 | 0 | 0 | 0 | 0 | 0 | - | -
COc1ccc(C(=O)NC(=S)Nc2nc(-c3ccc(OC)c(Br)c3)cs2)cc1Br | 0 | 0 | 0 | 0 | 0 | 0 | - | -
C/C(=C\c1ccccc1)C(=O)c1c(C)cc(C)[nH]c1=O | 0 | 58 | 0 | - | 0 | 0 | 0 | -
Cn1c(=O)c2[nH]c(CCCCc3nc4ccccc4[nH]3)nc2n(C)c1=O | - | - | - | - | - | 0 | - | -
CN(CC(=O)Nc1ccc(Cl)c(C(F)(F)F)c1)C(=O)Cc1ccsc1 | 0 | 0 | 0 | 0 | 0 | 0 | - | -
CCOc1ccc(-n2c(C)c(C(C)=O)c3cc(O)ccc32)cc1 | 0 | 53 | 0 | 0 | 0 | 0 | 56 | 0
Cc1ccc(C(=O)N/N=C/c2cc(Br)ccc2O)cn1 | 0 | 51 | 0 | 0 | 0 | 0 | 0 | -
COC(=O)[C@]1(CC(C)C)N[C@H](c2ccc(-c3ccc(Cl)c(Cl)c3)cc2)[C@@H]2C(=O)N(C)C(=O)[C@@H]21 | 0 | 57 | 0 | 0 | 0 | 0 | 0 | -
CC(=O)Nc1ccc(S(=O)(=O)Nc2ccccc2N2CCOCC2)cc1 | 0 | 0 | 0 | 0 | 0 | 0 | - | -
CCn1ncc(C2=NOC(C(=O)Nc3ccc(C)cc3)C2)c1C (stereo not drawn) | 0 | 0 | 0 | 0 | 0 | 0 | - | -
COc1ccc(C(=O)N2CCc3cc4c(cc3C2C)OCCCO4)cc1 (stereo not drawn) | 0 | 0 | - | 0 | 0 | 0 | - | -
COc1cc(/C=C/c2ccc3cccc(O)c3n2)c(Br)cc1O | 0 | 97.5 | 0 | 96.0 | 0 | - | 0 | 0
O=C(CCCN1C(=O)/C(=C/c2cccs2)SC1=S)Nc1cccc(O)c1 | 0 | 89 | 0 | 0 | 0 | 0 | 80 | 73
Cc1ccccc1OCC(=O)NCCNC(=O)c1ccccn1 | 0 | 0 | 0 | - | 0 | 0 | - | -
O=C(COC(=O)/C=C/c1ccc([N+](=O)[O-])cc1)NNC(=O)c1ccccc1 | 0 | 0 | 0 | 0 | 0 | 0 | - | -
Cc1ccc2nc(-c3ccc(NC(=S)NC4CC(C)(C)NC(C)(C)C4)cc3)sc2c1 | 0 | 99 | 0 | 0 | 0 | 0 | 0 | -
CC[C@]12c3[nH]c4ccc(Cl)cc4c3CCN1C(=O)[C@@H](CC(=O)NCc1cccc(C(F)(F)F)c1)C[C@@H]2C(=O)N1CCN(C(=O)c2ccco2)CC1 | 0 | 58.3 | - | - | - | 0 | 0 | -
O=C(O)CC12CC3CC(C1)CC(n1ncc(NCc4ccco4)c(Cl)c1=O)(C3)C2 | 0 | 0 | 0 | 0 | 0 | 0 | - | -
